Structures can show the parent of a compound that is named as a salt. ± gives the standard deviation.

The test system of the assay is Jurkat. The assay is described as follows: mean cell size (FSC-A) relative to DMSO control (fraction of control); higher = larger cells. As to conditions: 48 h. In a few lines: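 Jurkat cells at 600 cells/µl were incubated for 1 h and then treated for 48h with the Enzo Screen-Well FDA Approved Drug Library v2.0 at 25µM, with DMSO at 0.9% (v/v) final. Compounds that reduced counts below 20% of controls were retested in 10-fold dilutions down to 25nM. Cell count and mean cell size, taken as forward scatter area, were measured by flow cytometry relative to solvent-only controls. Each plate carried 6-12 controls, and values are means of 3 biological replicates.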
The molecule `O=C(c1ccccc1)c1ccc2n1CCC2C(=O)O` (centres undefined) [Ketorolac Tromethamine] (concentration: 25 µM) yielded a mean cell size of 0.907 ± 0.024.

In the case of `COc1cccc2c1C(=O)c1c(O)c3c(c(O)c1C2=O)C[C@@](O)(C(=O)CO)C[C@@H]3O[C@H]1C[C@H](N)[C@H](O)[C@H](C)O1` [Doxorubicin·HCl] (concentration: 250 nM), the mean cell size worked out at 1.47 ± 0.048. The result for `NC(=O)N[C@@H](CCC(=O)O)C(=O)O` [Carglumic Acid] (concentration: 25 µM) reads 0.936 ± 0.037; that for `CC(C)/N=c1\cc2n(-c3ccc(Cl)cc3)c3ccccc3nc-2cc1Nc1ccc(Cl)cc1` [Clofazimine] (concentration: 2.5 µM), 0.952 ± 0.03; that for `Cn1c(=O)c2nc[nH]c2n(C)c1=O` [Theophylline] (concentration: 25 µM), 0.947 ± 0.041.

On to `C[C@]12C=CC(=O)C=C1CC[C@@H]1[C@@H]2C(=O)C[C@@]2(C)[C@H]1CC[C@]2(O)C(=O)CO` [Prednisone] (concentration: 25 µM), for which the mean cell size is 1 ± 0.042. The result for `CCOC(=O)[C@H](CCc1ccccc1)N[C@@H](C)C(=O)N1Cc2cc(OC)c(OC)cc2C[C@H]1C(=O)O` [Moexipril·HCl] (concentration: 25 µM) reads 0.9426 ± 0.0064; that for `O=c1[nH]cnc2c1ncn2[C@H]1CC[C@@H](CO)O1` [Didanosine] (concentration: 25 µM), 0.9758 ± 0.0048; that for `O=P(O)(O)C(Sc1ccc(Cl)cc1)P(=O)(O)O` [Tiludronate Disodium] (concentration: 25 µM), 0.961 ± 0.06. As for `CC(=O)[C@H]1CC[C@H]2[C@@H]3CCC4=CC(=O)CC[C@]4(C)[C@H]3CC[C@]12C` [Progesterone] (concentration: 25 µM), the mean cell size came out at 1 ± 0.045. The result for `Cc1ccccc1C(=O)Nc1ccc(C(=O)N2CCCC(O)c3cc(Cl)ccc32)c(C)c1` (centres undefined) [Tolvaptan] (concentration: 25 µM) reads 0.951 ± 0.055; that for `CCCc1nn(C)c2c(=O)[nH]c(-c3cc(S(=O)(=O)N4CCN(C)CC4)ccc3OCC)nc12` [Sildenafil Citrate] (concentration: 25 µM), 1.02 ± 0.055. Then `CCOC(=O)[C@H](CCc1ccccc1)N[C@@H](C)C(=O)N1[C@H](C(=O)O)C[C@@H]2CCC[C@@H]21` [Ramipril] (concentration: 25 µM), with 1.01 ± 0.029. Molecule `N[C@@H](C(=O)N[C@@H]1C(=O)N2C(C(=O)O)=C(Cl)CS[C@H]12)c1ccccc1` [Cefaclor] (concentration: 25 µM) came in with a mean cell size of 0.916 ± 0.015.

Molecule `C[N+](C)(C)CC(=O)O` [Betaine] (concentration: 25 µM) had a mean cell size of 0.945 ± 0.047. As to `CC(C)N1CCN(c2ccc(OCC3COC(Cn4cncn4)(c4ccc(Cl)cc4Cl)O3)cc2)CC1` (centres undefined) [Terconazole] (concentration: 25 µM), the mean cell size was 0.891 ± 0.017.

As to `COc1cc(NC(C)CCCN)c2ncccc2c1` (centres undefined) [Primaquine Phosphate] (concentration: 25 µM), the mean cell size worked out at 1.01 ± 0.028. The result for `Clc1ccc2c(c1)C(N1CCNCC1)=Nc1ccccc1O2` [Amoxapine] (concentration: 25 µM) reads 1.03 ± 0.013; that for `CCN(CCO)CCCC(C)Nc1ccnc2cc(Cl)ccc12` (centres undefined) [Hydroxychloroquine Sulfate] (concentration: 25 µM), 0.948 ± 0.013. Then `CO[C@H]1/C=C/O[C@@]2(C)Oc3c(C)c(O)c4c(O)c(c(/C=N/N5CCN(C6CCCC6)CC5)c(O)c4c3C2=O)NC(=O)/C(C)=C\C=C\[C@H](C)[C@H](O)[C@@H](C)[C@@H](O)[C@@H](C)[C@H](OC(C)=O)[C@@H]1C` [Rifapentine] (concentration: 25 µM), with 0.887 ± 0.025; and `OCCN1CCN(CCCN2c3ccccc3Sc3ccc(C(F)(F)F)cc32)CC1` [Fluphenazine·HCl] (concentration: 2.5 µM), with 1.13 ± 0.017; and `CNCC[C@H](Oc1cccc2ccccc12)c1cccs1` [Duloxetine·HCl] (concentration: 25 µM), with 1.02 ± 0.069. The result for `Nc1cc(-c2ccncc2)c[nH]c1=O` [Amrinone] (concentration: 25 µM) reads 0.965 ± 0.031.

Consider `Nc1ccn(C[C@@H](CO)OCP(=O)(O)O)c(=O)n1` [Cidofovir] (concentration: 25 µM), for which the mean cell size was 1.13 ± 0.057. The result for `C[N+](C)(C)CCOC(N)=O` [Carbachol (Carbamylcholine ) Chloride] (concentration: 25 µM) reads 0.962 ± 0.019; that for `CCOC(=O)N1CCC(=C2c3ccc(Cl)cc3CCc3cccnc32)CC1` [Loratadine] (concentration: 25 µM), 0.938 ± 0.034; that for `Nc1nc(/C(=C/CC(=O)O)C(=O)N[C@@H]2C(=O)N3C(C(=O)O)=CCS[C@H]23)cs1` [Ceftibuten] (concentration: 25 µM), 0.925 ± 0.016. Then `CC(=O)S[C@@H]1CC2=CC(=O)CC[C@]2(C)[C@H]2CC[C@@]3(C)[C@@H](CC[C@@]34CCC(=O)O4)[C@H]12` [Spironolactone] (concentration: 25 µM), with 1.01 ± 0.062; and `CCCNC(C)C(=O)Nc1ccccc1C` (centres undefined) [Prilocaine·HCl] (concentration: 25 µM), with 1 ± 0.022. Then `N[C@@H](Cc1cc(I)c(Oc2ccc(O)c(I)c2)c(I)c1)C(=O)O` [Liothyronine·Na] (concentration: 25 µM), with 0.966 ± 0.02; and `Cn1ccnc1S` [Methimazole] (concentration: 25 µM), with 0.951 ± 0.011. Turning to `C[C@@H]1C[C@H]2[C@@H]3CCC4=CC(=O)C=C[C@]4(C)[C@@]3(F)[C@@H](O)C[C@]2(C)[C@H]1C(=O)CO` [Desoximetasone] (concentration: 25 µM), the mean cell size is 0.949 ± 0.035. The result for `C=CC[N+]1([C@H]2C[C@H]3[C@@H]4CC[C@H]5C[C@H](O)[C@@H](N6CCOCC6)C[C@]5(C)[C@H]4CC[C@]3(C)[C@H]2OC(C)=O)CCCC1` [Rocuronium Bromide] (concentration: 25 µM) reads 0.952 ± 0.043. The result for `CN1C2CCCC1CC(NC(=O)c1nn(C)c3ccccc13)C2` (centres undefined) [Granisetron·HCl] (concentration: 25 µM) reads 0.9687 ± 0.004; that for `CC[C@@H](CO)NCCN[C@@H](CC)CO` [Ethambutol Dihydrochloride] (concentration: 25 µM), 1.02 ± 0.064; that for `O=P(O)(O)C(O)(Cn1ccnc1)P(=O)(O)O` [Zoledronic Acid Monohydrate] (concentration: 25 µM), 0.938 ± 0.031. The result for `CN(C)CC[C@@H](c1ccc(Cl)cc1)c1ccccn1` [Dexchlorpheniramine Maleate] (concentration: 25 µM) reads 0.964 ± 0.033; that for `CN(C)CCOC(c1ccc(Cl)cc1)c1ccccn1` (centres undefined) [Carbinoxamine Maleate] (concentration: 25 µM), 0.968 ± 0.054; that for `C[C@H](CCC(=O)O)[C@H]1CC[C@H]2[C@@H]3[C@@H](O)C[C@@H]4C[C@H](O)CC[C@]4(C)[C@H]3CC[C@]12C` [Ursodiol] (concentration: 25 µM), 1.01 ± 0.031.

Source of the values: the supplement of paper PMC4709259.
